Our source for the outcome values is PubChem BioAssay (EPA / NIEHS).

Results filed as inconclusive are left out. Calls of active or inactive are those of the source. Rule for the calls: active = hit-call score of the fitted dose curve at least 0.9, where 1 is the maximum; inconclusive = response in the unintended direction; inactive = score below 0.9.

A short description of this experiment: TOX21_PR_LUC_Followup_Antagonist_viability: Viability Assessment in the Tox21 HEK293 Progesterone Receptor (PR) Antagonism Luciferase Follow-Up Assay (AID 2283940). The source says:
TOX21_PR_LUC_Followup is a secondary assay for specificity for the TOX21_PR_BLA_Agonist assay. To differentiate true PR agonists from cytotoxic substances, this follow up assay is multiplexed with a cell viability assay.TOX21_PR_LUC_Followup_Antagonist_viability is an assay readout measuring cellular ATP content and detected with CellTiter-Glo Luciferase-coupled ATP quantitation.TOX21_PR_LUC_Followup_Antagonist_viability used a type of viability reporter where loss-of-signal activity can be used to understand changes in the cell viability. Furthermore, this assay endpoint can be referred to as a secondary readout, because this assay has produced multiple assay endpoints where this one serves a viability function. To generalize the intended target to other relatable targets, this assay endpoint is annotated to the cell cycle intended target family, where the subfamily is cytotoxicity.
Quality Control Precautions: Maintain cells below 85-90% confluence in culture medium. For assay purpose, the cells should be cultured in assay medium with 10% charcoal stripped FBS for 5 days with alternate day medium changed to fresh medium. Especially while in assay culture, the cells should not reach more than 85% confluence as they would become harder to detach if they reach over confluence.Assay Protocol: HEK293-PR-A-luc cells were dispensed at 3,000 cells/5 uL/well of culture medium into white wall/solid-bottom 1536-well plates using a Multidrop Combi (ThermoFisher Scientific, Waltham, MA) dispenser. After the assay plates were incubated at 37C and […] for 5 h, 23 nL of compounds dissolved in DMSO, positive controls or DMSO only was transferred to the assay plate by a Pintool station (Kalypsys, San Diego, CA). The plates were incubated at 37C and […] for 16 h. Then 4 uL of ONE-Glo reagent (Promega, Madison, WI) was added to each plate using a BioRAPTR Flying Reagent Dispenser (FRD) workstation (Beckman Coulter, Indianapolis, IN, USA) and luminescence was quantified on a ViewLux (PerkinElmer, Shelton, CT) plate reader after 30 min incubation at room temperature.
For `CC(C)C[C@H](NC(=O)[C@H](CCc1ccccc1)NC(=O)CN1CCOCC1)C(=O)N[C@@H](Cc1ccccc1)C(=O)N[C@@H](CC(C)C)C(=O)[C@@]1(C)CO1`, the compound was classed as inactive. To `CCn1c2ccccc2c2cc([N+](=O)[O-])ccc21` belongs “inactive”; to `C[C@H]1C[C@H]2[C@@H]3CCC4=CC(=O)C=C[C@]4(C)[C@@]3(F)[C@@H](O)C[C@]2(C)[C@@]1(O)C(=O)CO`, “inactive”. Next, `CCOC(=O)C1=C(C)NC(C)=C(C(=O)OC)C1c1cccc([N+](=O)[O-])c1` (stereo not given): “inactive”; `O=C(Nc1ccc(Cl)c(Cl)c1)C1CC1`: “inactive”. Next, `N#C/C(=C1/SC[C@@H](c2ccc(Cl)cc2Cl)S1)n1ccnc1`: “inactive”; `C[C@]12CCC(=O)C=C1C=C[C@@H]1[C@@H]2CC[C@@]2(C)[C@H]1CC[C@@]21CCC(=O)O1`: “inactive”; `C=C1C(CCl)(CCl)C2(Cl)C(Cl)C(Cl)C1(Cl)C2(Cl)Cl` (stereo not given): “inactive”. For the compound `CN(C1CCCCC1)S(=O)(=O)c1ccccc1N`, the compound was classed as inactive.

As for `C[C@]12CCC(=O)C=C1CC[C@@H]1[C@@H]2CC[C@@]2(C)[C@H]1CC[C@]2(O)C(=O)CO`, the compound was classed as inactive.

In the case of `CC(=O)OCC(=O)[C@@]1(O)CC[C@H]2[C@@H]3CCC4=CC(=O)C=C[C@]4(C)[C@H]3[C@@H](O)C[C@@]21C`, the compound was called inactive. To `CCC(=C(CC)c1ccc(O)cc1)c1ccc(O)cc1` belongs “inactive”; to `COCCOC(=O)C1=C(C)NC(C)=C(C(=O)OC(C)C)C1c1cccc([N+](=O)[O-])c1` (stereo not given), “inactive”; to `COC(=O)C1=C(C)NC(COC(N)=O)=C(C(=O)OC(C)C)C1c1cccc(Cl)c1Cl` (stereo not given), “inactive”. Next, `C[C@@H]1C[C@H]2[C@@H]3C[C@H](F)C4=CC(=O)C(Cl)=C[C@]4(C)[C@@]3(F)[C@@H](O)C[C@]2(C)[C@@]1(O)C(=O)CO`: “inactive”. Take `CC(=O)OCC(=O)[C@@]1(O)CC[C@H]2[C@@H]3CCC4=CC(=O)C=C[C@]4(C)[C@@]3(F)[C@@H](O)C[C@@]21C`: the compound was called inactive. Next, `CC(C)C[C@H](NC(=O)[C@H](Cc1ccccc1)NC(=O)c1cnccn1)B(O)O`: “inactive”.

For `C[C@]12C=CC(=O)C=C1[C@@H](F)C[C@@H]1[C@@H]2[C@@H](O)C[C@@]2(C)[C@H]1CC[C@]2(O)C(=O)CO`, the compound was classed as inactive. Regarding `CC(COc1ccccc1)N(CCCl)Cc1ccccc1` (stereo not given), the call was inactive. Next, `C[C@H]1C[C@H]2[C@@H]3CCC4=CC(=O)C=C[C@]4(C)[C@@]3(Cl)[C@@H](O)C[C@]2(C)[C@@]1(O)C(=O)CO`: “inactive”; `CCCCN1CCCC1C(=O)Nc1c(C)cc(C)cc1C` (stereo not given): “inactive”; `COCCOC(=O)C1=C(C)NC(C)=C(C(=O)OC/C=C/c2ccccc2)C1c1cccc([N+](=O)[O-])c1` (stereo not given): “inactive”. On to `Cc1ccc(/C=N/n2c(-c3ccccc3)csc2=S)cc1`, for which the compound was classed as inactive. To `CC1(C)CCC(C)(C)c2cc(NC(=O)c3ccc(C(=O)O)cc3)ccc21` belongs “inactive”. To `Nc1ccccc1S(=O)(=O)c1ccccc1` belongs “inactive”; to `C#C[C@]1(O)CC[C@H]2[C@@H]3CCc4cc(OC5CCCC5)ccc4[C@H]3CC[C@@]21C`, “inactive”; to `NC(=O)n1c(O)c(C(=O)c2cccs2)c2cc(Cl)ccc21`, “inactive”. Next, `c1ccc2c(c1)CCc1ccccc1N2`: “inactive”; `O=C1Nc2ccc(Cl)cc2[C@@](C#CC2CC2)(C(F)(F)F)O1`: “inactive”. For `COC(=O)C1=C(C)NC(C)=C(C(=O)OCC(C)=O)C1c1ccccc1[N+](=O)[O-]` (stereo not given), the compound was classed as inactive.

For `c1cc[c]([Bi]([c]2ccccc2)[c]2ccccc2)cc1`, the call was inactive. Next, `C[C@]12CCC(=O)C=C1[C@@H]1C[C@@H]1[C@H]1[C@@H]3[C@@H]4C[C@@H]4[C@@]4(CCC(=O)O4)[C@@]3(C)CC[C@@H]12`: “inactive”; `Oc1ccc2c(c1)Cc1ccccc1-2`: “inactive”; `COC(=O)C1=C(C)NC(C)=C(C(=O)OCCN2CCN(C(c3ccccc3)c3ccccc3)CC2)C1c1cccc([N+](=O)[O-])c1` (stereo not given): “inactive”. Next, `Oc1ccc(N=Nc2ccccc2)cc1`: “inactive”.
